ABHD5 PLIN5 PPI: ABHD5-PLIN5 interaction inhibitors, primary screen, cell lysate, split luciferase complementation, luminescence | Split G. princeps luciferase complementation, 4 h | inhibition, % at 4 µM | actives 0.78% (n = 360,000);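 active means inhibition above the mean inhibition across every tested compound plus 3 SD, cut at about 22% in these data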;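 further: 0% = DMSO only wells and the 100% control is not disclosed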
TLR4 MyD88 comp: inhibitors of TLR4-MyD88 association in cells, primary screen, cell-based, HeLa CL3-4, BLA complementation, FRET ratio | AID 861, 2007 | actives 0.18% (n = 200,000) | inhibition, % at 8.4 µM | Toll-like receptor 4 (Homo sapiens) + Myeloid differentiation primary response protein … | HeLa CL3-4 TLR4/MyD88 BLA complementation; in the data active means inhibition above about 25%;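 further: 0% = vehicle and 100% = reference inhibitor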
TLR9-MyD88 block: inhibitors of TLR9-MyD88 association in cells, primary screen, cell-based, CHO, BLA complementation, fluorescence. Toll-like receptor 9 (Homo sapiens) + Myeloid differentiation primary response protein …. CCF4 FRET ratio. inhibition, % at 4.98 µM. actives 0.21% (n = 340,000);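 active means inhibition above the mean over all tested compounds plus 3 SD, cut at about 21% in these data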;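 further: 0% = DMSO only wells and 100% = clavulanate BLA inhibitor control wells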
PRMT1 FP inh: PRMT1 methyltransferase inhibitors, primary screen, biochemical, fluorescence polarization; recombinant PRMT1, activity-based probe fluorescence polarization; inhibition, % at 2.79 µM; AID 652257, 2013; actives 1.3% (n = 370,000);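 active means inhibition above about 21% made by adding two undisclosed values, limit read from the data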
Target sequence (Q99873 whole entry, looked up): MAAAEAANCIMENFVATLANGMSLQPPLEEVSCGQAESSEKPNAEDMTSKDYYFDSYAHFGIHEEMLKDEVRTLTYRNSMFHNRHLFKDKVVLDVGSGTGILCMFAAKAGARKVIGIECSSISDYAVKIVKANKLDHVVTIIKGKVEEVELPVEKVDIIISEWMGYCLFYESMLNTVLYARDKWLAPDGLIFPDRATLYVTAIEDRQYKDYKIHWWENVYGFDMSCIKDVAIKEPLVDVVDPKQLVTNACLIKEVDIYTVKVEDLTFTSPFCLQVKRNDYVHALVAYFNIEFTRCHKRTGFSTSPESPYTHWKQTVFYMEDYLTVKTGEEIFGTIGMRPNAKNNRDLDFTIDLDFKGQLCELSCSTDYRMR
rCAG RNA binder: binders of r(CAG) RNA repeats, primary screen, biochemical, fluorescence; r(CAG) RNA repeat, TO-PRO-1 dye displacement fluorescence; inhibition, % at 3 µM; actives 1.3% (n = 370,000); AID 651821, 2012;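 active means inhibition above the plate cutoff, the mean of all test compounds on that plate plus 3 SD, cut at about 35% in these data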;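 further: 0% = DMSO alone and 100% = 100 µM mitoxantrone as full dye displacement; higher means more dye released from RNA so lower well fluorescence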
NOD2 RIPK2 PPI: NOD2-RIPK2 binding disruptors in cells, primary screen, fluorescence, CHO cells, BLA complementation. Receptor-interacting serine/threonine-protein kinase 2 (Homo sapiens), O43353. AID 624267, 2012. CCF4 ratio. actives 0.38% (n = 360,000). inhibition, % at 4.98 µM; in the data active means inhibition above about 21%;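 further: 0% = vehicle only and 100% = reference blocker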
NOD2 RIPK2 conf: NOD2-RIPK2 binding disruptors, retest, confirmation, fluorescence, CHO cells, BLA complementation, triplicate; CCF4 FRET; AID 624370, 2012; shares compounds with NOD2 RIPK2 PPI; inhibition, % at 4.98 µM; actives 70% (n = 1,200);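 active means mean inhibition across replicates above a set limit taken from the earlier primary screen, cut at about 21% in these data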;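 further: 0% = DMSO-only wells and the high end = clavulanate BLA-blocked wells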
NOD2 BLA counter: hits BLA reporter in NOD2-RIPK2 inhibitor counterscreen; actives 57% (n = 1,200); inhibition, % at 4.98 µM; AID 624371; CHO BLA reporter, CCF4 FRET ratio; shares compounds with NOD2 RIPK2 PPI;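 active means mean inhibition above the low-control mean inhibition plus three low-control SD, cut at about 11% in these data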;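 further: 0% = DMSO only wells and 100% = clavulanate high control wells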
rCAG binder conf: small molecules binding CAG repeat RNA – biochemical, fluorescence, confirmation; r(CAG) RNA repeat, TO-PRO-1 dye displacement fluorescence; shares compounds with rCAG RNA binder; AID 652065, 2013; actives 70% (n = 4,300); inhibition, % at 3 µM;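 active means inhibition above a per-plate cutoff, the mean inhibition of sample wells plus 3 SD, cut at about 35% in these data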;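 further: loss of TO-PRO-1 fluorescence as compound displaces dye from 1x1 AA loop RNA; 0% = DMSO only wells and 100% = 100 µM mitoxantrone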
DNA CAG counter: displacement of TO-PRO-1 from CAG DNA duplex, counter-screen for rCAG RNA repeat binder project, biochemical, fluorescence, TO-PRO-1 dye, d(CAG) DNA oligo; shares compounds with rCAG RNA binder; d(CAG) DNA oligo TO-PRO-1 dye displacement; inhibition, % at 3 µM; actives 94% (n = 4,300); AID 652068, 2013;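 active means inhibition above its plate's cutoff, the mean test-well inhibition plus 3 SD, cut at about 4.8% in these data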;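 further: 0% = DNA dye mix with DMSO and 100% = 100 µM mitoxantrone; hits displace the dye from DNA and so lower well fluorescence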
An asterisk follows results filed as active. Hits are enriched below; roughly 3.3% of the tested compounds scored in any of these assays.

For CSc1ncc(/C=C2/C(=O)NC(=O)N(C)C2=O)cn1 the results were ABHD5 PLIN5 PPI -2, TLR4 MyD88 comp 4, TLR9-MyD88 block 4, PRMT1 FP inh 9, rCAG RNA binder 1 and NOD2 RIPK2 PPI -6.
CNC(=S)N(C)CCc1cc2c(c(OC)c1C=C1C(=O)NC(=O)NC1=O)OCO2 was read as ABHD5 PLIN5 PPI 22, TLR9-MyD88 block 12, PRMT1 FP inh 15, rCAG RNA binder -2 and NOD2 RIPK2 PPI -10.
Screening O=c1oc2ccccc2c(O)c1C(c1ccc([N+](=O)[O-])cc1)c1c(O)c2ccccc2oc1=O returned ABHD5 PLIN5 PPI 14, TLR4 MyD88 comp 9, TLR9-MyD88 block 0, PRMT1 FP inh 5, rCAG RNA binder 96*, NOD2 RIPK2 PPI -1, rCAG binder conf 94* and DNA CAG counter 76*.
`CC1CC(C)(O)CC(C(O)CC2CC(=O)NC(=O)C2)C1=O` (centres undefined) gave ABHD5 PLIN5 PPI -1, TLR9-MyD88 block -9, PRMT1 FP inh 1, rCAG RNA binder 2, NOD2 RIPK2 PPI 21*, NOD2 RIPK2 conf 25* and NOD2 BLA counter -4.
`CC1=CC2OC3CC4OC(=O)C=CC=CC(C(C)O)OCC(O)C5(C)OC5C(=O)OCC2(CC1O)C4(C)C31CO1` (centres undefined) gave ABHD5 PLIN5 PPI -2, TLR9-MyD88 block 0, PRMT1 FP inh 4, rCAG RNA binder -2, NOD2 RIPK2 PPI 29*, NOD2 RIPK2 conf 17 and NOD2 BLA counter -5.
For CC(=O)O[C@H]1C[C@@H]2OC3C=C(C)CCC3(C)[C@@]1(C)[C@@]21CO1 (some centres undefined) the results were ABHD5 PLIN5 PPI 5, TLR9-MyD88 block -2, PRMT1 FP inh -4, rCAG RNA binder 0, NOD2 RIPK2 PPI 24*, NOD2 RIPK2 conf 28* and NOD2 BLA counter 0.
`Cc1ccc(OC(=O)N(C)C[C@H]2OCc3cnnn3CCCC(=O)N([C@@H](C)CO)C[C@@H]2C)cc1` gave PRMT1 FP inh 3 and rCAG RNA binder -1.
Screening COc1cccc(NC2=NCCS2)c1 returned PRMT1 FP inh 4 and rCAG RNA binder 0.
CN(C)C1C(=O)C(C(N)=O)=C(O)C2(O)C(=O)C3=C(O)c4c(O)cccc4C(C)(O)C3C(O)C12 (centres undefined) was read as ABHD5 PLIN5 PPI 7, TLR9-MyD88 block -3, PRMT1 FP inh 49*, rCAG RNA binder 73*, NOD2 RIPK2 PPI -1, rCAG binder conf 23 and DNA CAG counter 9.1*.
`COC(=O)C1CN(C#N)N(c2ccc(Cl)cc2)C12c1ccccc1-c1ccccc12` (centres undefined) gave ABHD5 PLIN5 PPI 74*, TLR4 MyD88 comp 4, TLR9-MyD88 block 10 and NOD2 RIPK2 PPI 58*.
Screening COC1CC2C=C(C)C=CC=CC(=O)NC(c3ccccc3)CC=CCCC(O)CC(=O)C2=C1O (centres undefined) returned ABHD5 PLIN5 PPI 22*, PRMT1 FP inh 13, rCAG RNA binder 25, NOD2 RIPK2 PPI 67*, NOD2 RIPK2 conf 102* and NOD2 BLA counter 79*.
Screening CCC(CO)NC(=O)C1C=C2c3cccc4[nH]cc(c34)CC2N(C)C1 (centres undefined) returned ABHD5 PLIN5 PPI -12, TLR9-MyD88 block -13, PRMT1 FP inh 15, rCAG RNA binder 6 and NOD2 RIPK2 PPI -1.
Screening Cc1cc(C=C2C(=O)NC(=S)NC2=O)c(C)n1C1CCCC1 returned ABHD5 PLIN5 PPI 17, TLR4 MyD88 comp 3, TLR9-MyD88 block 3, PRMT1 FP inh 7, rCAG RNA binder 35*, NOD2 RIPK2 PPI -23, rCAG binder conf 23 and DNA CAG counter 9.6*.
For CCOc1ccc(N2C(=O)/C(=C/c3ccc(C)o3)C(=O)NC2=S)cc1 the results were ABHD5 PLIN5 PPI -7, TLR9-MyD88 block 4, PRMT1 FP inh 15, rCAG RNA binder 36*, NOD2 RIPK2 PPI 3, rCAG binder conf 45* and DNA CAG counter 17*.
`COc1ccc(N2C(=O)/C(=C/c3ccc(C)o3)C(=O)NC2=S)cc1` gave ABHD5 PLIN5 PPI 9, TLR9-MyD88 block 1, PRMT1 FP inh 11, rCAG RNA binder 24 and NOD2 RIPK2 PPI 7.
COc1cc2c(c3oc4cccc(O)c4c(=O)c13)[C@@H]1C=CO[C@@H]1O2 was read as PRMT1 FP inh 2 and rCAG RNA binder 7.

Assay outcomes (PubChem BioAssay)
